HepG2 viability: counter-screen for TGF-b inhibitors: cytotoxicity in HepG2 cells; HepG2 CAGA-GFP viability, ATP luminescence, 18 h; Potency, µM (highest dose often 46.1 µM), hits mostly cytotoxic; 410,000 tested, 0.76% active
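HepG2 CAGA-GFP cells (1000/well, DMEM with 1% FBS) received compound, then TGF-beta at 500 pg/mL final, and were incubated 18 hours at 37 degrees C. Viability was read by CellTiter-Glo luminescence. Media-only wells were set as complete cell-killing and DMSO as no toxicity.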
TGFb inhibitor: TGF-b pathway inhibition | 410,000 tested, 1.2% active | AID 588855 | Potency, µM (titrated, usually from 46.1 µM), usual class: inhibitors | HepG2 CAGA-GFP TGF-b/SMAD3 reporter, GFP fluorescence, 18 h; TGF-beta stimulated, 500 pg/mL final; further: nearly all actives have a fitted effect of over 65% in size
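Read-out: total well GFP (ex488/em500-530) summed from mean per-cell fluorescence. Cells: HEPG2 CAGA-GFP, 1% FBS DMEM, 18 h at 37 degrees C with 500 pg/mL final TGF-beta. Unstimulated wells served as the full-inhibition control; stimulated DMSO wells = 0%.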
VP16 counter: inhibits Gal4-VP16 luciferase reporter, ROR gamma counter-screen | Drosophila S2 Gal4-VP16 UAS-luciferase, luminescence, 20 h | Potency, µM (top dose mostly 53.6 µM), hits mostly inhibitors | 310,000 tested, 3.5% active;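 further: Gal4-VP16 expression switched on by copper sulfate through the metallothionein promoter; nearly all actives have a fitted effect of over 50% in size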
S2 tox: cell viability loss in ATXN counter-screen | S2 cells (HEK-293 line with an ATXN2-luciferase reporter) viability, CellTiter-Fluor protease fluorescence, 24 h | Potency, µM (top dose mostly 56.7 µM), hits mostly cytotoxic | 400,000 tested, 0.49% active; further: nearly all actives have a fitted effect of over 40% in size
ATXN2 expr inh: inhibitors of ATXN2 expression; 360,000 tested, 0.72% active; HEK-293 ATXN2-luciferase reporter, luminescence, 24 h; Potency, µM (highest dose often 57 µM), hits mostly inhibitors; further: nearly all actives have a fitted effect of over 55% in size
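ATXN2-luciferase reporter cells (luciferase flanked by upstream and downstream ATXN2 gene portions) were treated 24 h at 37 °C with compounds at up to 57 uM. SteadyGlo luminescence gave expression; GF-AFC fluorescence gave viability.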
RORgamma inh: ROR gamma (mouse) transcription inhibition; P51450; Drosophila S2 Gal4-RORgamma UAS-luciferase reporter, 20 h; Potency, µM (highest dose often 53.6 µM), usual class: inhibitors; 310,000 tested, 5.4% active; AID 2551; further: nearly all actives have a fitted effect of over 60% in size
Target sequence (P51450 whole entry, looked up, the tested form may be a part): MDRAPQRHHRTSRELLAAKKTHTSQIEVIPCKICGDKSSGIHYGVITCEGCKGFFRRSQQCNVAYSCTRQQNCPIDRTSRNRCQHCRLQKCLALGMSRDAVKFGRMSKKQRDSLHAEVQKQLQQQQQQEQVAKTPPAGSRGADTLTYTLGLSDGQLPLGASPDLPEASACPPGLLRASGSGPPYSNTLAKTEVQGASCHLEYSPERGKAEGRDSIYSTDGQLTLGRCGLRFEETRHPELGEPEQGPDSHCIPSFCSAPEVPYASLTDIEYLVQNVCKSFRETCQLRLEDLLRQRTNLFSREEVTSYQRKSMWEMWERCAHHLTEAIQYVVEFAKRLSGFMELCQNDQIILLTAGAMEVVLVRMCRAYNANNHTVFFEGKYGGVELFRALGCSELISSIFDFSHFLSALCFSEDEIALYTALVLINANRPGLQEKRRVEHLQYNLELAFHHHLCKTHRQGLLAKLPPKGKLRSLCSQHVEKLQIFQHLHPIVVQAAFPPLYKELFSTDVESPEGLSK
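ROR gamma transcriptional activity was tracked as Gal4-UAS luciferase output in stably transfected Drosophila Schneider cells, with compound added 1 hr before 700 uM copper sulfate induction and a 20 hr ambient-temperature incubation.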
Hits are given with their value; - = inactive; ? = inconclusive; . = no result given; ! = not confirmed by another sample; [ ] = another dose, or the depositor's remark. Shown are actives, neighbours in structure and some others; about 6.3% of the full set was active somewhere. The call rests on the fitted dose curve; in most records, active means well fitted curve in the direction sought with a large enough effect; inconclusive means small, poorly fitted or top-dose-only effect, or another doubt; inactive means no such curve, though single readings can be large; an effect the other way counts as inactive or inconclusive.

SMILES	HepG2 viability	TGFb inhibitor	VP16 counter	S2 tox	ATXN2 expr inh	RORgamma inh
CC(=O)Nc1ccccc1/C=C/c1ccc2c(C)cc(C)c(O)c2n1	-	-	7.9µM	-	-	7.9µM
COc1ccc(/C=C/c2sc3ccccc3[n+]2CCCCI)cc1OC	-	-	.	.	.	.
Cc1[nH]c2c(C)cccc2c1CCNC(=O)c1ccc2c(c1[N+](=O)[O-])C(=O)c1ccccc1C2=O	-	?	?	?	-	6.31µM
CC1(C)CC2CC(C)(CN2S(=O)(=O)c2ccc(C(=O)Nc3ccc(S(=O)(=O)N4CCOCC4)cc3)cc2)C1 (configuration not stated)	-	-	?	-	?	?
CCOC(=O)c1c(C)oc2nc(C)nc(NCc3ccccc3Cl)c12	-	-	.	-	-	.
O=S1(=O)N[C@H](Cc2ccccc2)COc2cccc(N3CCN(Cc4ccccc4F)CC3)c21	.	.	.	17.8µM	?	.
COc1ccc(-c2nn(-c3ccccc3)cc2C(=O)N(C)CC(=O)Nc2cccc(F)c2)cc1	-	?	.	?	.	.
O=C(O)c1cccc(S(=O)(=O)Nc2ccc([N+](=O)[O-])cc2O)c1	-	-	-	?	.	-
COc1cccc(NC(=S)Nc2cc(C)cc(C)n2)c1	-	?	?	-	-	1.3µM
O=C(N/C(=C/C=C/c1ccccc1)C(=O)N1CCCCC1)c1ccc([N+](=O)[O-])cc1	-	?	-	1.5µM	-	-
CCCCCc1c(CC)ncn1CCc1ccccc1OC	.	.	.	16µM	?	.
CN(C)C1CN(Cc2cn(Cc3ccc(Cl)cc3)nn2)S(=O)(=O)C1 (configuration not stated)	.	.	.	-	-	.
COc1ccccc1N1CN(Cc2ccccc2)CNC1=S	-	-	?	-	-	2µM
COc1ccccc1N1CCN(S(=O)(=O)c2ccc(F)c(C(=O)Nc3ccc(C)c(F)c3)c2)CC1	-	-	.	?	-	.
Cn1cc(C(=O)N/N=C/c2ccc3c(c2)OCO3)c2ccccc21	-	-	-	?	-	-
Cc1[nH]c2ccccc2c1/C=N/NC(=S)NCc1ccccc1	-	13µM	?	?	.	11µM
Cc1ccc2nc(Nc3nc(C)cc(-c4ccccc4)n3)[nH]c(=O)c2c1	-	-	-	?	-	-
CCCn1nnc(NC(=O)c2ccc(Cl)cc2Cl)n1	-	-	?	-	-	-
COc1ccc2nc(NC(=S)NC(=O)c3ccco3)sc2c1	-	-	?	?	.	1.12µM
O=C(Nc1nc2ccccc2n1CCN1CCOCC1)c1ccc(COc2ccccc2Br)o1	-	-	5.62µM	?	?	2µM
Cc1ccc2oc(C(Cl)(Cl)Cl)cc(=O)c2c1	-	?	?	?	?	5.01µM
O=C(C=Cc1cccc(Cl)c1)c1ccccc1	18µM	?	.	-	-	.
O=[N+]([O-])c1ccc(Nc2c3ccccc3nc3ccccc23)cc1	-	?	-	-	-	22.4µM
COc1cc(SC#N)ccc1N=Cc1c(C)[nH]n(-c2ccc(C)c(C)c2)c1=O	8.9µM	?	4.5µM	13µM	11µM	4.5µM
CN1CCN(CCCNC(=O)c2ccc(/C=C3\Oc4ccccc4N(Cc4ccccc4F)C3=O)cc2)CC1	-	18µM	?	20µM	.	?
SMILES	HepG2 viability	TGFb inhibitor	VP16 counter	S2 tox	ATXN2 expr inh	RORgamma inh
COc1ccccc1CCNC(=O)CCc1c(C)c2cc3c(C)coc3c(C)c2oc1=O	-	-	.	.	.	.
Cn1c(SCC(=O)N2CCCCC2)nc2c([nH]c3ccccc32)c1=O	-	-	-	-	-	-
CCN1C(=O)/C(=C2/C=Cc3cc(C)ccc3N2CC)N(C)C1=S	-	-	?	?	-	12.6µM
CCc1nnc(N/N=C/c2ccc(-c3ccc([N+](=O)[O-])cc3)o2)n1N	-	?	?	-	-	3.5µM
COc1ccc(Cl)cc1C(=O)Nc1nc2ccccc2[nH]1	-	-	6.3µM	-	-	2.2µM
Cc1cccc(NC(=S)N/N=C/c2c[nH]c3ccccc23)c1	-	?	5.6µM	-	-	2.5µM
O=C(CCl)N(CCc1ccccc1)CCc1ccccc1	18µM	?	?	?	?	?
O=C(COC(=O)Cc1c(Cl)cccc1Cl)NCc1ccccc1	-	-	.	-	.	.
O=C(N/N=C/c1ccncc1)c1cccc([N+](=O)[O-])c1	.	.	-	.	.	-
CN(C(Cc1ccc(OS(=O)(=O)c2cccc3cnccc23)cc1)C(=O)N1CCN(c2ccccc2)CC1)S(=O)(=O)c1cccc2cnccc12 (configuration not stated)	.	.	.	.	-	.
O=S(=O)(N(Cc1ccccc1)[C@H](CO)Cc1ccccc1)N(Cc1ccccc1)[C@H](CO)Cc1ccccc1	-	-	.	-	?	.
Cc1ccc(NC(=O)C(=S)NCc2ccco2)cc1	-	-	-	-	-	-
CC(NC(=O)c1ccc(CS(C)(=O)=O)cc1)c1cccc2ccccc12 (configuration not stated)	-	-	-	-	-	-
COC(=O)c1c(NC(=O)/C=C/C(=O)O)sc(C)c1-c1ccc(C)c(C)c1	-	?	-	-	?	4.5µM
CC(C)(C)c1cc(C(=O)N/N=C/c2ccc(F)cc2)n(-c2ccccc2)n1	-	-	-[0.365 µM]	-	-	-
CC(CC(=O)Nc1ccc2c(c1)c(=O)n(C)n2Cc1ccc(F)cc1)c1ccccc1 (configuration not stated)	-	-	.	-	-	.
COc1ccc(N(C(=O)CCl)C(C(=O)NCCc2ccccc2)c2cccs2)cc1 (configuration not stated)	16µM	?	?	13µM	28µM	11µM
COc1ccccc1Cn1cc(C(=O)c2ccc(C)cc2)c(=O)c2cc(C)ccc21	-	-	.	-	-	.
C/C(=N\NC(=S)Nc1ccccc1)C1Cc2ccccc2C(=O)O1 (configuration not stated)	-	?	-	-	-	-
O=c1ccn([C@@H]2O[C@H](CNCc3cccn3-c3nccs3)[C@@H](O)[C@H]2O)c(=O)[nH]1	-	-	.	-	-	.
COc1ccc(C2c3[nH]c4ccc(OC)cc4c3CCN2C(=O)Nc2ccccc2)cc1 (configuration not stated)	-	8.91µM	.	?	-	.
CCOc1ccccc1NC(=O)c1nc(S(=O)(=O)Cc2cccc(C)c2)ncc1Cl	-	?	2.5µM	32µM!	-	8.9µM
C=CCn1c(CCSCc2ccccc2)n[nH]c1=S	-	-	?	-	.	4µM
